From the supplement of paper PMC10849652
Of roughly 8,800 targets only a part is listed; those with a hit were picked by preference. About 0.5% of all pairs of compound and target were hits.

Key:
Assay in all cases: log2 fold change, soluble protein after heating vs DMSO (PISA); higher = thermal stabilisation; K562 lysate, 10 uM; active = over 0.2 and 3.5 SD of the protein, either way, in both replicates (recomputed)
erlotinib = compound: C#Cc1cccc(Nc2ncnc3cc(OCCOC)c(OCCOC)cc23)c1 [erlotinib]
Method in brief: (§1)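 Values give the log-two fold change in thermal stability against solvent controls, from duplicates. Crude K562 extract at 1 mg/mL protein, made by dounce homogenisation in PBS pH 7.4 with 1 mM MgCl2, was treated with 10 μM compound for 30 min. After 3 min heating across 48°C-58°C, aliquots were pooled, adjusted to 0.5% NP-40 at 4°C and centrifuged at 21,000xg for 90 min. The supernatant was measured by TMTpro 16plex LC-MS/MS with channel sums equalised.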

[1] = compound: C/C(=N\NC(=O)C1=CC(=CC=C1)S(=O)(=O)N2CCOCC2)/C3=C(C=CC(=C3)Cl)O
Method in brief: as §1

[2] = compound: C1=CC(=CC=C1C2=NC3=C(N2)C=C(C=C3)C(=O)N)OC4=CC=C(C=C4)Cl
Method in brief: as §1

[3] = compound: C1=CC2=C(C=CC(=C2)/C=C\3/C(=O)NC(=NCC4=CC=CS4)S3)N=C1
Method in brief: as §1

[4] = compound: C1=CC2=NC=CN=C2C=C1/C=C/3\C(=O)NC(=O)S3
Method in brief: as §1

[5] = compound: C1=CC=C(C=C1)C2=NC(=C(N2)C3=CC=NC=C3)C4=CC(=C(C=C4)Cl)O
Method in brief: as §1

[6] = compound: C1=CC=C2C(=C1)C3=NNC4=CC=CC(=C43)C2=O
Method in brief: as §1

[7] = compound: C1CCN(C1)C(=O)NC2=CC=CC(=C2)NC3=NC=C(C(=N3)NCCC4=CN=CN4)Br
Method in brief: as §1

[8] = compound: C1CN(CCC1(CC2=CC=C(C=C2)Cl)N)C3=NC=NC4=C3C=CN4
Method in brief: as §1

IRAK-1-4 Inhibitor I = compound: C1COCCN1CCN2C3=CC=CC=C3N=C2NC(=O)C4=CC(=CC=C4)[N+](=O)[O-] [IRAK-1-4 Inhibitor I]
Method in brief: as §1

Measured: log2 fold change

SMG1 (UniProt Q96Q15)
inactive: erlotinib -0.004 | [1] -0.031 | [2] -0.046 | [3] 0.009 | [4] 0.029 | [5] -0.022 | [6] -0.072 | [7] -0.036 | [8] 0.024 | IRAK-1-4 Inhibitor I -0.008

STK3 isoform 2 (UniProt Q13188)
inactive: erlotinib -0.009 | [1] -0.1 | [2] 0.012 | [3] -0.07 | [4] -0.001 | [5] 0.016 | [6] 0.181 | [7] 0.157 | [8] 0.031 | IRAK-1-4 Inhibitor I -0.005

SLC16A1 (UniProt P53985)
inactive: erlotinib -0.007 | [1] -0.038 | [2] 0.036 | [3] 0.029 | [4] -0.018 | [5] 0.034 | [6] 0.034 | [7] -0.024 | [8] 0.004 | IRAK-1-4 Inhibitor I 0.032

SSB (UniProt E7ERC4)
inactive: erlotinib -0.03 | [1] 0.071 | [2] -0.063 | [3] 0 | [4] 0.02 | [5] 0.015 | [6] -0.142 | [7] 0.089 | [8] 0.01 | IRAK-1-4 Inhibitor I -0.043

TARBP2 (UniProt Q15633)
UniProt Q15633, sequence (Q15633 whole entry, looked up): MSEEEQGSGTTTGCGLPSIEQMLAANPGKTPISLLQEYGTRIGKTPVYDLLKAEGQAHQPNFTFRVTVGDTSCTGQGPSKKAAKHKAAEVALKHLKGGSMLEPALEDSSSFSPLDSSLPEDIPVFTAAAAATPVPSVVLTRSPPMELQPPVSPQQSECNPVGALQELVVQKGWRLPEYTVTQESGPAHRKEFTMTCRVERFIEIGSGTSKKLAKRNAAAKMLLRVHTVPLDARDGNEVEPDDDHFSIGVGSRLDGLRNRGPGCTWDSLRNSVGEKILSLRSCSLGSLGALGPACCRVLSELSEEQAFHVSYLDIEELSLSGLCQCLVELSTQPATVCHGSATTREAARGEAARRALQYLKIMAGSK
inactive: erlotinib 0.03 | [1] -0.095 | [2] -0.066 | [3] -0.026 | [4] 0.007 | [5] 0.027 | [6] -0.029 | [7] 0.012 | [8] -0.002 | IRAK-1-4 Inhibitor I 0.011

STK36 (UniProt Q9NRP7)
UniProt Q9NRP7, sequence (Q9NRP7 whole entry, looked up): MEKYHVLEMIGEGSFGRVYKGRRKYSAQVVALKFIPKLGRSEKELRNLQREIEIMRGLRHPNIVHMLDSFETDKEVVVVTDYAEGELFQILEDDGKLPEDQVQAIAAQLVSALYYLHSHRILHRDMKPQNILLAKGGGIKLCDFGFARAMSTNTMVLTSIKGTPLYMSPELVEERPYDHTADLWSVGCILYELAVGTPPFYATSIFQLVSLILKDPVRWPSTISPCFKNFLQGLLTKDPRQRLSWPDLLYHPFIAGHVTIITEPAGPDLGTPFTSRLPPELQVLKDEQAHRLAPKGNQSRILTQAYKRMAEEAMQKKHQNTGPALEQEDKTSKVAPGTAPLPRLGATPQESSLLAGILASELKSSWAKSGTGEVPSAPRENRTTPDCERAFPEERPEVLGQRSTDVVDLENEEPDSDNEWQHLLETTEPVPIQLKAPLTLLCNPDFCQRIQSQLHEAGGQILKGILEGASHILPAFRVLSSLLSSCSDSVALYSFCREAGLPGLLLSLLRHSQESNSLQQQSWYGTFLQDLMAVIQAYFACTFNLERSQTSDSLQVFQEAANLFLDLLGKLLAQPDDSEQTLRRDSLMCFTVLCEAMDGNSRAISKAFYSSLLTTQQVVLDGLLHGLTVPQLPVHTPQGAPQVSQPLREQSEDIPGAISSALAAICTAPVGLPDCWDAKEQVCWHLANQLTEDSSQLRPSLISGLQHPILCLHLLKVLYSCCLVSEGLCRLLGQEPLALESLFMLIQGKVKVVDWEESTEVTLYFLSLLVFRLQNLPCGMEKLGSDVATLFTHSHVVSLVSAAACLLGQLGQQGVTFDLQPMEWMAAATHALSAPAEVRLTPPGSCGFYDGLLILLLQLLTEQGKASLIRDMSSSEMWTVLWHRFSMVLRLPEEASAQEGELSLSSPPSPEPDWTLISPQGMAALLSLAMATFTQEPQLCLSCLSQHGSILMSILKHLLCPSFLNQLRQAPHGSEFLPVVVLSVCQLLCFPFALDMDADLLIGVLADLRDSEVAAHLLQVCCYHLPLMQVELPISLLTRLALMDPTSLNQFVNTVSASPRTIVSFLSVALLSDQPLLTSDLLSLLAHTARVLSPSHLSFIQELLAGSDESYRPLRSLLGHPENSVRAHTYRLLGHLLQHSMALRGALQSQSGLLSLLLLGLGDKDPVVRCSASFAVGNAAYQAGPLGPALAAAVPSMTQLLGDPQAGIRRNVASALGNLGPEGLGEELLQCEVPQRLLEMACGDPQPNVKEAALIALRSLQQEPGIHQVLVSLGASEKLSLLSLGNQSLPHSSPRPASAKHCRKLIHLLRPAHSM
inactive: erlotinib 0.114 | [1] -0.06 | [2] 0.251 | [3] -0.199 | [4] -0.169 | [5] -0.075 | [6] -0.241 | [7] -0.049 | [8] 0.185 | IRAK-1-4 Inhibitor I 0.205

SMN1 (UniProt Q16637)
inactive: erlotinib 0.038 | [1] 0.009 | [2] 0.042 | [3] -0.075 | [4] -0.055 | [5] 0.096 | [6] -0.068 | [7] -0.046 | [8] -0.104 | IRAK-1-4 Inhibitor I 0.02

SLU7 (UniProt O95391)
UniProt O95391, sequence (O95391 whole entry, looked up): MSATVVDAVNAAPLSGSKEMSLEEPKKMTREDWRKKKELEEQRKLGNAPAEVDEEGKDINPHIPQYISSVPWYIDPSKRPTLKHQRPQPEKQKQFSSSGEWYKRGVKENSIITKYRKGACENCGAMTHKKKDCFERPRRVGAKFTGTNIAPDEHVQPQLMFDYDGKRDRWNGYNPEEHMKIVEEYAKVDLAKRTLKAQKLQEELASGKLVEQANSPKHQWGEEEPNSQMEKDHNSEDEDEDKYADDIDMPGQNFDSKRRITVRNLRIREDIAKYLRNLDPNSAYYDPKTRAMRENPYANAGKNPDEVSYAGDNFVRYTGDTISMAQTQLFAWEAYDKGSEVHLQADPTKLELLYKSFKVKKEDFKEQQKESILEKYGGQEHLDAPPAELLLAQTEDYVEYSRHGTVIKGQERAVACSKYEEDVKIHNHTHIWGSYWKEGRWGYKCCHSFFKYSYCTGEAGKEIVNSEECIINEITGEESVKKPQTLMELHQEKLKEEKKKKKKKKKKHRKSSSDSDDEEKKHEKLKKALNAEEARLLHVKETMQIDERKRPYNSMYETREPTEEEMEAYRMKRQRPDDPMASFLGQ
inactive: erlotinib -0.02 | [1] -0.086 | [2] -0.021 | [3] 0.09 | [4] -0.026 | [5] 0.021 | [6] 0.036 | [7] -0.096 | [8] -0.041 | IRAK-1-4 Inhibitor I -0.07

SULT1A1 (UniProt P50225)
UniProt P50225, sequence (P50225 whole entry, looked up): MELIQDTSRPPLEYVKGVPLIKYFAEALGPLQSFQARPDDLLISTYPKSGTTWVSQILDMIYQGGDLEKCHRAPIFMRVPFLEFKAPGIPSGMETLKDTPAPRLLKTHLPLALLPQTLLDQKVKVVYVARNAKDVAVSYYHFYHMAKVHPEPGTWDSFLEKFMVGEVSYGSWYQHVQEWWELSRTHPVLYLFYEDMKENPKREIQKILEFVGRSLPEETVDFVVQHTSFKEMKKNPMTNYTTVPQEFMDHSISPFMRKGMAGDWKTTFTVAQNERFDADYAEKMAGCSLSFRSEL
inactive: erlotinib -0.045 | [1] 0.08 | [2] -0.014 | [3] 0.069 | [4] 0.048 | [5] -0.011 | [6] -0.061 | [7] -0.026 | [8] 0.018 | IRAK-1-4 Inhibitor I -0.04

SMC2 (UniProt O95347)
inactive: erlotinib -0.001 | [1] -0.011 | [2] -0.011 | [3] 0.001 | [4] 0.012 | [5] 0.013 | [6] -0.036 | [7] 0.003 | [8] -0.008 | IRAK-1-4 Inhibitor I -0.019

STIM1 (UniProt Q13586)
inactive: erlotinib -0.037 | [1] 0.089 | [2] -0.014 | [3] 0.021 | [4] 0.001 | [5] -0.016 | [6] -0.059 | [7] -0.009 | [8] 0.005 | IRAK-1-4 Inhibitor I -0.01

SRP54 (UniProt P61011)
inactive: erlotinib -0.026 | [1] 0.017 | [2] 0.035 | [3] 0.023 | [4] -0.043 | [5] 0.005 | [6] -0.039 | [7] -0.047 | [8] -0.003 | IRAK-1-4 Inhibitor I -0.014

SPAG5 (UniProt Q96R06)
inactive: erlotinib 0.013 | [1] 0.012 | [2] -0.054 | [3] 0.003 | [4] -0.008 | [5] 0.014 | [6] 0.018 | [7] -0.009 | [8] -0.011 | IRAK-1-4 Inhibitor I 0

STARD3 isoform 3 (UniProt Q14849)
inactive: erlotinib -0.014 | [1] 0.104 | [2] -0.022 | [3] -0.085 | [4] -0.078 | [5] -0.003 | [6] 0.107 | [7] -0.085 | [8] 0.133 | IRAK-1-4 Inhibitor I 0.047

SKA2 (UniProt Q8WVK7)
UniProt Q8WVK7, sequence (Q8WVK7 whole entry, looked up): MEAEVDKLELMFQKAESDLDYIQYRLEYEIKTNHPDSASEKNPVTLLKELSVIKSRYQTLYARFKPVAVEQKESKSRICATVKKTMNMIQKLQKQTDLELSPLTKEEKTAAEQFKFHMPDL
inactive: erlotinib -0.006 | [1] -0.058 | [2] 0.014 | [3] -0.011 | [4] -0.042 | [5] 0.001 | [6] -0.081 | [7] -0.006 | [8] -0.019 | IRAK-1-4 Inhibitor I -0.056

SLC29A2 (UniProt Q14542)
UniProt Q14542, sequence (Q14542 whole entry, looked up): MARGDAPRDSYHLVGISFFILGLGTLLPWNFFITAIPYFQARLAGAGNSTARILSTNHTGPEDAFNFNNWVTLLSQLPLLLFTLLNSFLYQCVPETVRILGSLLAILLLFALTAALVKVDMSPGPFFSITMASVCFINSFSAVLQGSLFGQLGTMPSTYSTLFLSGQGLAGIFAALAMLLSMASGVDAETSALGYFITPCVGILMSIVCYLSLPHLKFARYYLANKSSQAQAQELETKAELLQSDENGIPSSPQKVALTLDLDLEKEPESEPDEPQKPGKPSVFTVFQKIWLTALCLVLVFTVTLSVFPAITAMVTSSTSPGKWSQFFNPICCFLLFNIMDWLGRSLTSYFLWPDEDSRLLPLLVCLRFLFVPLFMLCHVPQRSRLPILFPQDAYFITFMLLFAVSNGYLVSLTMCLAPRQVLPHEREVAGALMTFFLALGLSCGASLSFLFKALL
inactive: erlotinib -0.147 | [1] 0.016 | [2] -0.04 | [3] 0.013 | [4] -0.028 | [5] -0.033 | [6] 0.018 | [7] 0.018 | [8] 0.085 | IRAK-1-4 Inhibitor I 0.102

SNRPD2 (UniProt P62316)
UniProt P62316, sequence (P62316 whole entry, looked up): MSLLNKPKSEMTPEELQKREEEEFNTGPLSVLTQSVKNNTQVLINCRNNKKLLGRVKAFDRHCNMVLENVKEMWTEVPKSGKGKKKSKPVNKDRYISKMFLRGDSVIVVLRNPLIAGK
inactive: erlotinib 0.019 | [1] 0.005 | [2] 0.058 | [3] -0.004 | [4] -0.018 | [5] -0.001 | [6] -0.035 | [7] 0.004 | [8] -0.008 | IRAK-1-4 Inhibitor I 0.004

SMG5 (UniProt Q9UPR3)
inactive: erlotinib -0.037 | [1] -0.038 | [2] 0.028 | [3] -0.008 | [4] -0.012 | [5] -0.074 | [6] -0.035 | [7] -0.004 | [8] -0.043 | IRAK-1-4 Inhibitor I 0.007

SMIM8 (UniProt Q96KF7)
UniProt Q96KF7, sequence (Q96KF7 whole entry, looked up): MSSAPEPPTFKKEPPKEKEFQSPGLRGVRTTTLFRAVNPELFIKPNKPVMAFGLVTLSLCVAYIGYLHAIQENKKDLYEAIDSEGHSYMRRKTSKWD
inactive: erlotinib -0.057 | [1] 0.005 | [2] 0.028 | [3] 0.004 | [4] -0.004 | [5] -0.137 | [6] 0.028 | [7] 0.026 | [8] 0 | IRAK-1-4 Inhibitor I 0.058

SNRPD3 (UniProt P62318)
UniProt P62318, sequence (P62318 whole entry, looked up): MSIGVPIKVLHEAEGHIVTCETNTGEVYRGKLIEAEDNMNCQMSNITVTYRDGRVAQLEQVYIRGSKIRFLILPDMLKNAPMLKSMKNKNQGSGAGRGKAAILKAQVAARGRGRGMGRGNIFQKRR
inactive: erlotinib 0.017 | [1] 0.021 | [2] 0.016 | [3] -0.057 | [4] 0.013 | [5] -0.013 | [6] 0.033 | [7] 0.019 | [8] 0.044 | IRAK-1-4 Inhibitor I 0.026

STMN3 (UniProt Q9NZ72)
UniProt Q9NZ72, sequence (Q9NZ72 whole entry, looked up): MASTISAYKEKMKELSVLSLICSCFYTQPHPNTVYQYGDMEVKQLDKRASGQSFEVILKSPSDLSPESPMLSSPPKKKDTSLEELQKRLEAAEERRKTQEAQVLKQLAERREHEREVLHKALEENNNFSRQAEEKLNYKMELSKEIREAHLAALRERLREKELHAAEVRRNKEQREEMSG
inactive: erlotinib 0.012 | [1] 0.01 | [2] -0.003 | [3] -0.122 | [4] -0.062 | [5] -0.026 | [6] 0.043 | [7] -0.097 | [8] 0.091 | IRAK-1-4 Inhibitor I -0.006

SLC39A11 (UniProt Q8N1S5)
inactive: erlotinib -0.093 | [1] 0.116 | [2] -0.047 | [3] -0.139 | [4] -0.071 | [5] 0.05 | [6] 0.062 | [8] 0.058 | IRAK-1-4 Inhibitor I -0.053
active: [7] 0.385

SPATA5L1 (UniProt Q9BVQ7)
inactive: erlotinib 0.09 | [1] -0.053 | [2] -0.017 | [3] 0.044 | [4] 0.004 | [5] 0.069 | [6] 0.01 | [7] 0.027 | [8] 0.032 | IRAK-1-4 Inhibitor I 0.015

SLC25A17 (UniProt O43808)
inactive: erlotinib 0.035 | [1] 0.057 | [2] 0.061 | [3] 0.014 | [4] -0.015 | [5] 0.012 | [6] -0.021 | [7] 0.012 | [8] 0.03 | IRAK-1-4 Inhibitor I 0.056

SLC38A1 (UniProt Q9H2H9)
UniProt Q9H2H9, sequence (Q9H2H9 whole entry, looked up): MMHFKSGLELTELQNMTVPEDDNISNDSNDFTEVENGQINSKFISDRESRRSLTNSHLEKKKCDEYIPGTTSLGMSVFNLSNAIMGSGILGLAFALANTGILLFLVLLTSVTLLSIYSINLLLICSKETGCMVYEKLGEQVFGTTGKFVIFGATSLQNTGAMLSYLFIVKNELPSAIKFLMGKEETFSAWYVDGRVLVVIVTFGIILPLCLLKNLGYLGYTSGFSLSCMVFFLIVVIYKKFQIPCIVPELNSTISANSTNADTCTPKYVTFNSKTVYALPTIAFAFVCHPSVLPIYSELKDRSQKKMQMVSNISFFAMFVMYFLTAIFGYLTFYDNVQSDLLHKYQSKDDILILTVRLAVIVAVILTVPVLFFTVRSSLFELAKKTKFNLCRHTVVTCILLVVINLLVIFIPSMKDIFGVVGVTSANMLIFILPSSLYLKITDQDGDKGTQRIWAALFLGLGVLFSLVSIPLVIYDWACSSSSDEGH
inactive: erlotinib -0.01 | [1] -0.029 | [2] 0.056 | [3] 0.007 | [4] 0.01 | [5] 0.039 | [6] -0.061 | [7] -0.027 | [8] 0.026 | IRAK-1-4 Inhibitor I 0.053

SYF2 (UniProt O95926)
inactive: erlotinib 0 | [1] 0.043 | [2] 0.037 | [3] -0.025 | [4] -0.015 | [5] 0.037 | [6] 0.063 | [7] -0.048 | [8] 0 | IRAK-1-4 Inhibitor I -0.057

STUB1 (UniProt Q9UNE7)
UniProt Q9UNE7, sequence (Q9UNE7 whole entry, looked up): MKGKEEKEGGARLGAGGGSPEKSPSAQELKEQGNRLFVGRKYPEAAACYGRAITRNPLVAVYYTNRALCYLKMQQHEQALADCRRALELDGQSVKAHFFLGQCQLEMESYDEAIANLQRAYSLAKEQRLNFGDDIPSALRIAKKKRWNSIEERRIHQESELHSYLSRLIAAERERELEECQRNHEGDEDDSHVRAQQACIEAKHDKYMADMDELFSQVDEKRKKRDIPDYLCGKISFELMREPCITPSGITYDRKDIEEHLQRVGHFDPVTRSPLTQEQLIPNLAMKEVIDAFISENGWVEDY
inactive: erlotinib 0.05 | [1] 0.024 | [2] -0.034 | [3] -0.022 | [4] 0.009 | [5] 0.003 | [6] -0.033 | [7] 0.013 | [8] 0.006 | IRAK-1-4 Inhibitor I -0.018

SMAD2 (UniProt Q15796)
UniProt Q15796, sequence (Q15796 whole entry, looked up): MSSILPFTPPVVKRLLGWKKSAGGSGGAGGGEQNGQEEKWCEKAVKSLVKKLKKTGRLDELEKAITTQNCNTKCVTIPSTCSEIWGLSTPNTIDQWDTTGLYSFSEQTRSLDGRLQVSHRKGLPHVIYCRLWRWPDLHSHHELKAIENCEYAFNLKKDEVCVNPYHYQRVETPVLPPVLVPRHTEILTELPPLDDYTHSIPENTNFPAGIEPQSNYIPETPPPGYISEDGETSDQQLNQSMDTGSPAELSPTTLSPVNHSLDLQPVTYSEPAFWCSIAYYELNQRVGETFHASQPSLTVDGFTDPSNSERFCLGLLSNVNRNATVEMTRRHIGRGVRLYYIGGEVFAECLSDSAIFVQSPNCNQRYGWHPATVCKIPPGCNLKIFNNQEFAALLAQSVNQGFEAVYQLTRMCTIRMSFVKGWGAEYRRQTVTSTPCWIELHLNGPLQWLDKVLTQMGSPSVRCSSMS
inactive: erlotinib 0.14 | [1] 0.062 | [2] -0.018 | [3] 0.03 | [4] 0.002 | [5] 0.074 | [6] -0.003 | [7] 0.004 | [8] 0.035 | IRAK-1-4 Inhibitor I -0.03

SHC1 isoform 6 (UniProt P29353)
inactive: erlotinib 0.029 | [1] -0.024 | [2] 0.05 | [3] 0.035 | [4] 0.04 | [5] 0.011 | [6] -0.043 | [7] -0.005 | [8] 0.001 | IRAK-1-4 Inhibitor I 0.012

SMTN isoform 6 (UniProt P53814)
inactive: erlotinib -0.033 | [1] 0.081 | [2] -0.01 | [3] 0.035 | [4] 0.006 | [5] 0.021 | [6] 0.005 | [7] -0.018 | [8] 0.015 | IRAK-1-4 Inhibitor I 0.058
